“And” between values parts separate entries of the source, which are not always exact repeats. Equal values may be shown once. About 2,000 (36%) of roughly 5,500 compounds were called active. Inconclusive results (about 18%) are left out. Rule as the data show it: active = normalized growth mostly below about 0.91 (no sharp cut-off); inconclusive = no clear call, values can overlap the other calls; inactive = mostly above about 0.92. Some of the results follow.
Test: chemical genetic growth profiling, strain panel (AID 1159580);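 also: tested at 20 µM; growth read once vehicle control cultures reached saturation at 30 °C; 1 = growth at the plate median or of vehicle wells; lower values mean less growth of the strain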
Details: S. cerevisiae deletion strains, growth OD

Measured: normalized growth

c1cncc(C2CCCCN2)c1 (configuration not stated)
inactive: locus YAL021C, strain ccr4, stronger effect = lower value 0.986 | locus YAL026C, strain drs2, stronger effect = lower value 0.999 | locus YAL030W, strain snc1, stronger effect = lower value 1 | locus YBL061C, strain skt5, stronger effect = lower value 0.995 | locus YBR009C, strain hhf1, stronger effect = lower value 0.995 | locus YBR021W, strain FUR4, stronger effect = lower value 1.02 | locus YBR023C, strain chs3, stronger effect = lower value 0.998 | locus YBR171W, strain sec66, stronger effect = lower value 0.985 | locus YBR229C, strain ROT2, stronger effect = lower value 1.02 | locus YBR231C, strain swc5, stronger effect = lower value 0.991 | locus YBR279W, strain paf1, stronger effect = lower value 0.99 | locus YCL011C, strain gbp2, stronger effect = lower value 0.997 | locus YCL016C, strain dcc1, stronger effect = lower value 0.996 | locus YCL029C, strain bik1, stronger effect = lower value 0.982 | locus YCL061C, strain MRC1, stronger effect = lower value 0.988 | locus YCL069W, strain vba3, stronger effect = lower value 0.993 | locus YCR088W, strain abp1, stronger effect = lower value 0.993 | locus YDL005C, strain med2, stronger effect = lower value 0.997 | locus YDL035C, strain GPR1, stronger effect = lower value 1.04 | locus YDL040C, strain nat1, stronger effect = lower value 0.992 | locus YDL074C, strain BRE1, stronger effect = lower value 1.01 | locus YDL101C, strain DUN1, stronger effect = lower value 1.01 | locus YDL185W, strain tfp1, stronger effect = lower value 1 | locus YDL192W, strain arf1, stronger effect = lower value 0.998 | locus YDR001C, strain nth1, stronger effect = lower value 0.991 | locus YDR069C, strain doa4, stronger effect = lower value 0.988 | locus YDR101C, strain arx1, stronger effect = lower value 0.971 | locus YDR137W, strain rgp1, stronger effect = lower value 0.996 | locus YDR159W, strain sac3, stronger effect = lower value 0.979 | locus YDR162C, strain NBP2, stronger effect = lower value 1 | locus YDR195W, strain ref2 0.98 | locus YDR297W, strain sur2, stronger effect = lower value 0.986 | locus YDR318W, strain mcm21, stronger effect = lower value 1.01 | locus YDR334W, strain swr1, stronger effect = lower value 0.99 | locus YDR335W, strain msn5, stronger effect = lower value 0.994 | locus YDR388W, stronger effect = lower value 0.996 | locus YDR392W, strain spt3, stronger effect = lower value 0.99 | locus YDR502C, strain sam2, stronger effect = lower value 0.995 | locus YEL003W, strain gim4, stronger effect = lower value 1.01 | locus YEL037C, strain rad23, stronger effect = lower value 0.999 | locus YEL061C, strain CIN8 (second series), stronger effect = lower value 0.992 | locus YEL061C, strain CIN8, stronger effect = lower value 0.999 | locus YER015W, strain faa2, stronger effect = lower value 0.997 | locus YER016W, strain bim1, stronger effect = lower value 0.995 | locus YER110C, stronger effect = lower value 0.98 | locus YER111C, strain swi4, stronger effect = lower value 0.989 | locus YER155C, strain BEM2 (second series), stronger effect = lower value 0.996 | locus YER155C, strain BEM2, stronger effect = lower value 1.01 | locus YER167W, strain BCK2, stronger effect = lower value 0.993 | locus YFR010W, strain ubp6, stronger effect = lower value 0.989 | locus YGL078C, strain dbp3, stronger effect = lower value 1 | locus YGL086W, strain mad1, stronger effect = lower value 0.978 | locus YGL167C, strain pmr1, stronger effect = lower value 0.989 | locus YGL173C, strain kem1, stronger effect = lower value 0.984 | locus YGL227W, strain vid30, stronger effect = lower value 0.983 | locus YGL240W, strain doc1, stronger effect = lower value 0.981 | locus YGL248W, strain PDE1, stronger effect = lower value 1.03 | locus YGL253W, strain hxk2, stronger effect = lower value 0.986 | locus YGR078C, strain PAC10, stronger effect = lower value 1.01 | locus YGR135W, strain pre9, stronger effect = lower value 0.999 | locus YGR252W, strain gcn5, stronger effect = lower value 0.969 | locus YHR013C, strain ard1, stronger effect = lower value 1 | locus YHR027C, strain rpn1, stronger effect = lower value 0.985 | locus YHR030C, strain SLT2, stronger effect = lower value 1.01 and 1.02 | locus YHR079C, strain IRE1 (second series), stronger effect = lower value 0.998 | locus YHR079C, strain IRE1, stronger effect = lower value 1 | locus YHR094C, strain hxt1, stronger effect = lower value 0.996 | locus YHR129C, strain ARP1, stronger effect = lower value 1 | locus YHR142W, strain chs7, stronger effect = lower value 0.985 | locus YHR200W, strain rpn10, stronger effect = lower value 0.999 | locus YIL066C, strain RNR3, stronger effect = lower value 1.01 | locus YIL073C, strain SPO22, stronger effect = lower value 0.996 | locus YIL125W, strain kgd1, stronger effect = lower value 0.986 | locus YIR030C, strain dcg1, stronger effect = lower value 0.988 | locus YJL092W, strain hpr5, stronger effect = lower value 0.995 | locus YJL095W, strain BCK1 (second series), stronger effect = lower value 1.01 | locus YJL095W, strain BCK1, stronger effect = lower value 1.05 and 0.994 | locus YJL115W, strain asf1, stronger effect = lower value 0.986 | locus YJL129C, strain trk1, stronger effect = lower value 0.999 | locus YJL134W, strain LCB3, stronger effect = lower value 1.01 | locus YJL154C, strain vps35, stronger effect = lower value 0.991 | locus YJL164C, strain tpk1, stronger effect = lower value 0.998 | locus YJL166W, strain qcr8, stronger effect = lower value 0.993 | locus YJL168C, strain set2, stronger effect = lower value 0.995 | locus YJL187C, strain SWE1 (second series), stronger effect = lower value 1.03 | locus YJL187C, strain SWE1, stronger effect = lower value 1.01 | locus YJR043C, strain POL32, stronger effect = lower value 1.02

— PubChem BioAssay AID1159580 (chemical genetic matrix, 2015)
